According to PubChem BioAssay (Tox21):
“And” between values parts separate entries of the source, which are not always exact repeats. Equal values may be shown once. Results filed as inconclusive are left out. Entries that show only a call come without a potency. Some structures have more than one record in an assay (separate samples or runs), and their calls can disagree. The source made the active and inactive calls. Unless noted, the call rests on the fitted dose curve; in most records, active means well fitted curve in the direction sought with a large enough effect in the repeat runs; inconclusive means weak or mixed curves; inactive means no such curve, though single readings can be large; an effect the other way counts as inactive or inconclusive.

Key:
[1] = A CellTox Green Cytotoxicity Assay to monitor cytotoxicity in HEK293 cells - 32 hour (AID 1224881); further: nearly all actives have a fitted effect of over 40% in size
Summary of the method: (§1)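 Tox21 screen in HEK293: membrane-impermeant cyanine dye fluoresces on binding dead-cell DNA; compound pinned 5 h post-seeding, plates held at 37 C, signal read repeatedly through 40 h.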

[2] = A CellTox Green Cytotoxicity Assay to monitor cytotoxicity in HepG2 cells - 0 hour (AID 1224882); further: nearly all actives have a fitted effect of over 35% in size
Summary of the method: (§2)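 Measurements at 0, 8, 16, 24, 32 and 40 h of treatment captured CellTox Green fluorescence in HepG2 cells that had been co-plated with reagent and preincubated 5 h at 37 C/5% CO2.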

[3] = A CellTox Green Cytotoxicity Assay to monitor cytotoxicity in HepG2 cells - 32 hour (AID 1224883); further: nearly all actives have a fitted effect of over 50% in size
Summary of the method: as §2

[4] = A CellTox Green Cytotoxicity Assay to monitor cytotoxicity in HEK293 cells - 8 hour (AID 1224884); further: nearly all actives have a fitted effect of over 35% in size
Summary of the method: as §1

[5] = qHTS RealTime-Glo MT Cell Viability Assay in HepG2 cells - 16 hour (AID 1224885); further: nearly all actives have a fitted effect of over 50% in size
Summary of the method: (§3)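 HepG2 cells (600/well) were dispensed with RealTime-Glo reagents, incubated 5 h at 37 °C, then treated with compounds in DMSO for up to 40 h. Nonlytic NanoLuc luminescence reflecting viable cells was read at each stated time point.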

[6] = qHTS RealTime-Glo MT Cell Viability Assay in HEK293 cells - 24 hour (AID 1224886); further: nearly all actives have a fitted effect of over 50% in size; further: potency means the concentration at half of the fitted maximal effect
Summary of the method: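 HEK293 cells seeded with NanoLuc/prosubstrate reagent, rested 5 h at 37 C, then dosed and kept at 37 C up to 40 h. Nonlytic real-time luminescence from viable cells read at 0, 8, 16, 24, 32 and 40 h.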

[7] = qHTS RealTime-Glo MT Cell Viability Assay in HEK293 cells - 8 hour (AID 1224887); further: top concentration of the series differs between compounds; nearly all actives have a fitted effect of over 50% in size
Summary of the method: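 HEK293 + NanoLuc + prosubstrate, 600 cells/well; 5 h, 37 C/5% CO2; compound 23 nL in DMSO by pintool; 37 C; luminescence read at 0, 8, 16, 24, 32 and 40 h time points.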

[8] = A CellTox Green Cytotoxicity Assay to monitor cytotoxicity in HEK293 cells - 16 hour (AID 1224888); further: nearly all actives have a fitted effect of over 35% in size
Summary of the method: as §1

[9] = qHTS RealTime-Glo MT Cell Viability Assay in HepG2 cells - 0 hour (AID 1224889); further: nearly all actives have a fitted effect of over 50% in size
Summary of the method: as §3

[10] = A CellTox Green Cytotoxicity Assay to monitor cytotoxicity in HepG2 cells - 8 hour (AID 1224890); further: nearly all actives have a fitted effect of over 45% in size
Summary of the method: as §2

[11] = qHTS assay to identify small molecule antagonists of the androgen receptor (AR) signaling pathway using the MDA cell line in the presence of 0.5 nM R1881 - cell viability counter screen (AID 1259242); further: nearly all actives have a fitted effect of over 45% in size
Summary of the method: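 Concentration-response screen of compounds for toxicity in MDA-kb2 reporter cells: 16 hr at 37C with 0.5 nM R1881, endpoint live-cell protease fluorescence measured in the reporter wells.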

[12] = qHTS assay to identify small molecule HDAC inhibitors (AID 1259364); further: potency means the concentration at half of the fitted maximal effect;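 further: wild-type HCT-116 cells with endogenous class I/II HDAC activity; nearly all actives have a fitted effect of over 45% in size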
Summary of the method: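 Screening used wild-type human colon HCT-116 cells incubated overnight, dosed with compounds for 2 hours, and assayed with a homogeneous luminogenic HDAC I/II reagent for 30 minutes at room temperature.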

[13] = qHTS assay to identify small molecule agonists of the sonic hedgehog signaling (Shh) pathway - cell viability counter screen (AID 1259366); further: nearly all actives have a fitted effect of over 50% in size; further: potency means the concentration at half of the fitted maximal effect
Summary of the method: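 Cytotoxicity counter screen: CellTiter-Fluor reagent added after 23 h compound exposure, then 1 h at 37C and fluorescence read. Cells were 3T3 Gli1-Luc, seeded 2,000 per well and dosed 4 h post-plating.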

[14] = qHTS assay to identify small molecule antagonists of the sonic hedgehog signaling (Shh) pathway - cell viability counter screen (AID 1259367); further: nearly all actives have a fitted effect of over 55% in size; further: potency means the concentration at half of the fitted maximal effect
Summary of the method: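 Fluorescence read-out (CellTiter-Fluor, 1 hr at 37C) taken after 23 hr compound treatment of 3T3 Gli1-Luc cells stimulated with conditioned medium. Cells were seeded at 2,000 per well and pre-incubated 4 hr.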

[15] = qHTS assay to identify small molecule agonists of the sonic hedgehog signaling (Shh) pathway (AID 1259368; calls by dose curve; further: nearly all actives have a fitted effect of over 15% in size; further: potency means the concentration at half of the fitted maximal effect)
Summary of the method: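 Hedgehog pathway agonism scored by increased firefly luciferase luminescence in 3T3Gli1-Luc cells treated 24 hr at 37 C; detection used a 30 min room-temperature reagent incubation.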

[16] = qHTS assay to identify small molecule antagonists of the estrogen receptor alpha (ER-alpha) signaling pathway using the BG1 cell line in the presence of 0.1 nM 17-beta-estradiol - cell viability counter screen (AID 1259241); further: nearly all actives have a fitted effect of over 40% in size
Summary of the method: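 Cytotoxicity counter-screen: live-cell protease activity measured by fluorescence (30 min reagent step) in the same wells. Cells were VM7Luc4E2 with endogenous ER-alpha and ERE-driven luciferase, treated 22 hr at 37C alongside 0.1 nM 17beta-estradiol final.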

[17] = qHTS assay to identify small molecule HDAC inhibitors - cell viability counter screen (AID 1259365)
Summary of the method: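 CellTiter-Glo luminescence (30 min, room temperature) reported viability after a 2 h compound exposure at 37 C. Cells: wild-type HCT-116, 1,500 per well, seeded the night before.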

[18] = biological target: Estrogen receptor (Homo sapiens) (UniProt P03372); experiment: qHTS assay to identify small molecule antagonists of the estrogen receptor alpha (ER-alpha) signaling pathway using the BG1 cell line in the presence of 0.1 nM 17-beta-estradiol (AID 1259244); further: nearly all actives have a fitted effect of over 50% in size
Summary of the method: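 Compounds were tested against 0.1 nM (final) 17beta-estradiol in VM7Luc4E2 cells, which express full-length ER-alpha and an ERE-luciferase reporter; luminescence was recorded following 22 h exposure.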

[19] = qHTS assay to identify small molecule phospholipidosis (PLD) inducers (AID 1259344; active means well fitted curve in the direction sought with a large enough effect; an effect the other way counts as inactive or inconclusive)
Summary of the method: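 Read-out is LipidTOX Red fluorescence (ex 595/em 615) imaged in HepG2 cells after 24 h compound exposure at 37 C, with Hoechst nuclear counterstain (ex 352/em 461) allowing per-cell normalisation.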

[20] = biological target: Androgen receptor (Homo sapiens) (UniProt P10275); experiment: qHTS assay to identify small molecule antagonists of the androgen receptor (AR) signaling pathway using the MDA cell line in the presence of 0.5 nM R1881 (AID 1259243); further: nearly all actives have a fitted effect of over 50% in size
Summary of the method: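 With R1881 held at 0.5 nM (final), compound effects on MMTV-luciferase expression in MDA-kb2 cells were scored by luminescence after a 16 hr, 37C incubation.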

Chain of Estrogen receptor (Homo sapiens) (P03372 whole entry, looked up): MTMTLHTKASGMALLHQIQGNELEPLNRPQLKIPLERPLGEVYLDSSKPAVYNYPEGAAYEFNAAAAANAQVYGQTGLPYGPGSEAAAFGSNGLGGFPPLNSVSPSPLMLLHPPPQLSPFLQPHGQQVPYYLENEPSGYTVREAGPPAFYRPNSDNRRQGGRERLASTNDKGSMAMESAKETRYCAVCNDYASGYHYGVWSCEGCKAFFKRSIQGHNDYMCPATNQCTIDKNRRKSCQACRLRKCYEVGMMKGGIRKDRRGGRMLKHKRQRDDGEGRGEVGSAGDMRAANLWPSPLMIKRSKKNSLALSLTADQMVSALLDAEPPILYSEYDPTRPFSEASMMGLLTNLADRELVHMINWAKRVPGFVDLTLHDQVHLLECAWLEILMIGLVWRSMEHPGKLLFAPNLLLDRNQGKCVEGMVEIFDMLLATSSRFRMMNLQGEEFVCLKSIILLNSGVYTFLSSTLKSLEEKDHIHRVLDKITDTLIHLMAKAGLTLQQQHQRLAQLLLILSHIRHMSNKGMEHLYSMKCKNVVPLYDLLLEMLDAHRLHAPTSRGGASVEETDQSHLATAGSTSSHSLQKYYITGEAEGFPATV
Chain of Androgen receptor (Homo sapiens) (P10275 whole entry, looked up): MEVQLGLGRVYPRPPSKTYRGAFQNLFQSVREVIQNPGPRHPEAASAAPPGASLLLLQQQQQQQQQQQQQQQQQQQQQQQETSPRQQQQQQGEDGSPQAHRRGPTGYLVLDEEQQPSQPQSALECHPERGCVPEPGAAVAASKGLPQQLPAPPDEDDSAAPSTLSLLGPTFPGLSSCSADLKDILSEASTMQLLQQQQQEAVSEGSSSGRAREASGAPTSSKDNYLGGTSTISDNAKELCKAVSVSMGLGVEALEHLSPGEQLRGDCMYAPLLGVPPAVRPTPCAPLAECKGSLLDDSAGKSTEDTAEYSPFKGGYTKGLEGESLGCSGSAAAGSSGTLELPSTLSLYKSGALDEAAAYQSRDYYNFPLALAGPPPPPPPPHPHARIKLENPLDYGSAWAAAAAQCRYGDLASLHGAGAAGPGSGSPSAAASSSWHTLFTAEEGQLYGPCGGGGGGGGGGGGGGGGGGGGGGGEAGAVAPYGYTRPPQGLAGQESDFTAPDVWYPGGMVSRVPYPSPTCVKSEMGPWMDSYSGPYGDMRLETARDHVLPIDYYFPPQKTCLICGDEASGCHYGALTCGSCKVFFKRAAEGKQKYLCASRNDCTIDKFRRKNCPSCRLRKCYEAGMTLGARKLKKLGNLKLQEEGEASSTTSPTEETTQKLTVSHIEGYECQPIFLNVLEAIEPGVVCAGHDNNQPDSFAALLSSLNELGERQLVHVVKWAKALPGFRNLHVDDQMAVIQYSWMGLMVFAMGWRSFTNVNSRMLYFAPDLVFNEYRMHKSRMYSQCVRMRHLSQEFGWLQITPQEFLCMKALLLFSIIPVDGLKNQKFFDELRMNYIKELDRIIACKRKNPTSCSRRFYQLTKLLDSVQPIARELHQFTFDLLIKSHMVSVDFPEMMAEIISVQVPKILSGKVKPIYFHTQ

SMILES | Potency [1] | Potency [2] | Potency [3] | Potency [4] | Potency [5] | Potency [6] | Potency [7] | Potency [8] | Potency [9] | Potency [10] | Potency [11] | Potency [12] | Potency [13] | Potency [14] | Potency [15] | Potency [16] | Potency [17] | Potency [18] | outcome [19] | Potency [20]
c1cnc2c(c1)ccc1cccnc12 | inactive | inactive | inactive | inactive | inactive | 3.5 µM (active) and 8.71 µM (active) and 9.77 µM (active) | inactive | inactive | inactive | inactive | inactive | 19.5 µM (active) and 24.3 µM (active) and 27.3 µM (active) | 24.6 µM (active) | 13.8 µM (active) and 68.6 µM (active) and 43.3 µM (active) | 3.09 µM (active) and 24.3 µM (active) and 21.7 µM (active) |  |  |  |  | 
CCOC(=O)CC(=O)OCC | inactive | inactive | inactive | inactive | inactive | inactive | inactive | inactive | inactive | inactive | inactive | inactive | inactive | inactive | inactive | inactive | inactive |  |  | 
O=C1OC(=O)c2c(Cl)c(Cl)c(Cl)c(Cl)c21 | inactive | inactive | inactive | inactive | inactive | inactive | inactive | inactive | inactive | inactive | inactive | inactive | inactive | inactive | inactive | inactive |  |  |  | 
CC(C)c1ccc(C(C)C)cc1 | inactive | inactive | inactive | inactive | inactive | inactive | inactive | inactive | inactive | inactive | inactive | inactive | inactive |  | inactive | inactive |  | inactive |  | 
C=C(C)CC(C)(C)C | inactive | inactive | inactive | inactive | inactive | inactive | inactive | inactive | inactive | inactive | inactive | inactive | inactive |  | inactive | inactive | inactive |  |  | 
NC(=O)c1ncn([C@@H]2O[C@H](CO)[C@@H](O)[C@H]2O)n1 | inactive | inactive | inactive | inactive | inactive | inactive | inactive | inactive | inactive | inactive | inactive | inactive | inactive |  | inactive | inactive |  |  | inactive | 
C=C1C[C@]23C[C@@]1(O)CC[C@H]2[C@@]12C=C[C@H](O)[C@@](C)(C(=O)O1)[C@H]2[C@@H]3C(=O)O | inactive | inactive | inactive | inactive | inactive | inactive | inactive | inactive | inactive | inactive | inactive | inactive | inactive | inactive | inactive | inactive | inactive |  |  | 
CC(=O)OCc1ccc2c(c1)OCO2 | inactive | inactive | inactive | inactive | inactive | inactive | inactive | inactive | inactive | inactive | inactive | inactive | inactive | inactive | inactive | inactive | inactive |  |  | 
CCCN(CCC)C(=O)SCC | inactive | inactive | inactive |  | inactive | inactive | inactive | inactive | inactive | inactive | inactive | inactive | inactive |  | inactive | inactive | inactive | inactive |  | inactive
O=c1c(O)c(-c2ccc(O)c(O)c2)oc2cc(O)cc(O)c12 | inactive | inactive | inactive | inactive | inactive | inactive | inactive | inactive |  | inactive | inactive | 27.3 µM (active) and 24.5 µM (active) and 11.9 µM (active) | 30.9 µM (active) | 48.6 µM (active) and inactive | inactive | inactive | inactive | inactive | inactive | 
CCN(CC)CCNC(=O)c1ccc(N)cc1 | inactive | inactive | inactive | inactive | inactive | inactive | inactive | inactive | inactive | inactive | inactive | inactive | inactive |  | inactive | inactive |  |  | inactive | 
Nc1cccc(N)n1 | inactive | inactive | inactive | inactive | inactive | inactive | inactive | inactive | inactive | inactive | inactive | inactive | inactive |  | inactive | inactive |  | inactive |  | 
CS(=O)(=O)c1ccc(Cl)cc1 | inactive | inactive | inactive | inactive | inactive | inactive | inactive | inactive | inactive | inactive | inactive | inactive | inactive |  | inactive | inactive | inactive |  |  | 
O=C1O[C@H]([C@H](O)CO)C(O)=C1O | inactive | inactive | inactive | inactive | inactive | inactive | inactive | inactive | inactive | inactive | inactive | inactive | inactive | inactive | inactive | inactive |  |  |  | 
CCCCCC(C)=O | inactive | inactive | inactive | inactive | inactive | inactive | inactive | inactive | inactive | inactive | inactive | inactive | inactive |  | inactive | inactive | inactive |  |  | 
CCn1cc(C(=O)O)c(=O)c2cc3c(cc21)OCO3 | inactive | inactive | inactive | inactive | inactive | inactive | inactive | inactive | inactive | inactive | inactive | inactive | inactive | inactive | inactive | inactive | inactive |  | inactive | 
CC(COCC(C)OC(=O)c1ccccc1)OC(=O)c1ccccc1 (configuration not stated) | inactive | inactive | inactive | inactive | inactive |  |  | inactive | inactive | inactive | inactive | inactive | inactive |  | inactive | inactive | inactive |  |  | 
